An excerpt weighted towards active compounds, which were near 11% of everything screened.
HP1b chromo inh: HTS for Inhibitors of HP1-beta Chromodomain Interactions with Methylated Histone Tails | actives 0.56% (n = 390,000) | Potency, µM (titrated, usually from 114 µM), for the others: top-dose activity change, negative = inhibition, usual class: inhibitors | AlphaScreen HP1-beta / biotin-H3K9me3 peptide binding | Chromobox protein homolog 1 (Homo sapiens), P83916; also: nearly all actives have a fitted effect of over 70% in size
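HP1-beta protein (50 nM final) preincubated 30 min at room temperature with biotinylated H3(1-18)K9me3 peptide (50 nM) in PBS pH 7.4, 0.01% Tween-20, then compound added for 30 min. AlphaScreen streptavidin donor/nickel chelate acceptor beads (10 ug/mL final), 30 min dark, luminescence read.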
G9a block: qHTS Assay for Inhibitors of Histone Lysine Methyltransferase G9a | AID 504332, 2011 | Potency, µM (top dose mostly 102 µM), without a hit: top-dose activity, negative = inhibition, usual class: inhibitors | actives 8.8% (n = 350,000) | Histone-lysine N-methyltransferase EHMT2 (Homo sapiens), Q96KQ7 | G9a H3K9 monomethylation, AlphaScreen, 2 h; also: % is scaled to controls: 0 for no effect and ±100 for the full control effect; nearly all actives have a fitted effect of over 75% in size
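Enzyme 20 nM + cpd, 15 min RT; add b-H3K9 pep 500 nM / SAM 20 uM; 2 h RT; anti-H3K9me1 Ab 0.5 ug/mL + SA donor / anti-rabbit acceptor beads 20 ug/mL each, 10 min; AlphaScreen read.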
BAZ2B inh: qHTS Assay for Inhibitors of BAZ2B; AlphaScreen BAZ2B-H3K14Ac peptide displacement; Potency, µM (top dose mostly 114 µM), inactives show at the top dose activity change, negative = inhibition, most hits filed as inhibitors; actives 4.4% (n = 360,000); also: % is scaled to controls: 0 for no effect and ±100 for the full control effect; nearly all actives have a fitted effect of over 60% in size
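BAZ2B 50 nM plus b-H3(5-23)K14Ac 50 nM, PBS pH 7.4/0.01% Tween-20, 30 min RT; compound added (max 110 uM), 30 min RT; streptavidin donor/Ni-chelate acceptor beads 10 ug/mL final, 20 min dark; AlphaScreen read.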
JMJD2A Tudor inh: qHTS Assay for Inhibitors of JMJD2A-Tudor Domain; Lysine-specific demethylase 4A (Homo sapiens), O75164; AlphaScreen JMJD2A-Tudor / H3K4me3 peptide binding; Potency, µM (titrated, usually from 114 µM), inactives show top-dose activity change, negative = inhibition, hits mostly inhibitors; actives 4.4% (n = 390,000); AID 504339, 2011; also: % is scaled to controls: 0 for no effect and ±100 for the full control effect; nearly all actives have a fitted effect of over 50% in size
L3MBTL1 inh: qHTS Assay for the Inhibitors of L3MBTL1 | actives 0.66% (n = 230,000) | Potency, µM (series often up to 57.1 µM), for inactives: at the highest dose activity, negative = inhibition, actives largely listed as inhibitors | Lethal(3)malignant brain tumor-like protein 1 (Homo sapiens), Q9Y468 | AID 485360, 2010 | AlphaScreen L3MBTL1–H3K9me1 peptide binding; also: % is scaled to controls: 0 for no effect and ±100 for the full control effect; nearly all actives have a fitted effect of over 60% in size
Target sequence (Q9Y468 whole entry, looked up): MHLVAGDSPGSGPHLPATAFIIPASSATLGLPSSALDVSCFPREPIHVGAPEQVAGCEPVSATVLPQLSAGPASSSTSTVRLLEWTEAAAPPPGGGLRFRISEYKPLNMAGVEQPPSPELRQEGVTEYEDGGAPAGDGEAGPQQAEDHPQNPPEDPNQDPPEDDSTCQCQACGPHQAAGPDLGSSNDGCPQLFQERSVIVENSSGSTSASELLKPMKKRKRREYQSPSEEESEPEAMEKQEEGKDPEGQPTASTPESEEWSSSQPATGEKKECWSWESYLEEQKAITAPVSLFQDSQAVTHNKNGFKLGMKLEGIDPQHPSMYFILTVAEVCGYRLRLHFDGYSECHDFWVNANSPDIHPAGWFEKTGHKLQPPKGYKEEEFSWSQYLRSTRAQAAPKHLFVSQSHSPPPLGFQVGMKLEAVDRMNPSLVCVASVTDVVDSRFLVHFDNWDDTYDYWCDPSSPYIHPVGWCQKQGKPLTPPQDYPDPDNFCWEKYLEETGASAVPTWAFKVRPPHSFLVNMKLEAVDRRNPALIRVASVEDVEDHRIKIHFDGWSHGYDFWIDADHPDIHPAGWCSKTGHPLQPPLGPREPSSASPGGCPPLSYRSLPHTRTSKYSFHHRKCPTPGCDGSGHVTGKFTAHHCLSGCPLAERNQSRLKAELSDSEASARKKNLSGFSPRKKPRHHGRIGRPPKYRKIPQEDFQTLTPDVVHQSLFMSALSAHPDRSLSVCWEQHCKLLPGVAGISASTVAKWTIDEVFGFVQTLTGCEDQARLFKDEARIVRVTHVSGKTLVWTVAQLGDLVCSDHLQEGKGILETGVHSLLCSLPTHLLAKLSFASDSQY
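L3MBTL1 (50 nM) pre-complexed 30 min with biotinylated H3(1-15)K9me1 peptide (75 nM), then compounds added for 30 min at room temperature; AlphaScreen streptavidin donor/nickel chelate acceptor beads (10 ug/mL final) read after 30 min dark incubation.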
* marks the source's active call; other numbers are inactive results; ? = inconclusive; / = no result shown; ! = not active in a repeat; [ ] = remark or other dose. Calls follow the shape of the dose curve; as a rule, active = well fitted inhibition curve with a large enough effect; inconclusive = small, poorly fitted or top-dose-only effect; inactive = no such curve, though single readings can be large or run the other way. Potency is read from the fitted curve at half-maximal effect.

SMILES | HP1b chromo inh | G9a block | BAZ2B inh | JMJD2A Tudor inh | L3MBTL1 inh
CN(C)c1ccc(Cc2cc3c(O)ccc(O)c3cc(Cc3ccc(N(C)C)cc3)c2=O)cc1 | ? | / | / | 3.2µM* | /
Cc1c(Cc2ccccc2)sc(NC(=O)c2ccco2)c1C(N)=O | 14% | 5%[59 µM] | 8% | -19% | 4%
CN1CCc2c(sc3nc(NN)n(-c4ccc(Cl)cc4)c(=O)c23)C1 | 3% | 45µM* | ? | ? | /
CCOc1ccc(S(=O)(=O)N(C)c2ccc(OCC(=O)Nc3nc(-c4cc(OC)ccc4OC)cs3)cc2)cc1 | 6% | 50µM* | 5% | -14% | -14%
CCOC(=O)c1ccc(NC(=O)CSc2nnc(CNc3ccc(C)cc3)n2C)cc1 | 58% | -2%[59 µM] | 13% | -19% | -2%
CN(C)c1oc(-c2ccc(OCc3ccccc3)cc2)nc1C#N | ? | 11µM* | ? | ? | ?
COc1ccccc1C1Nc2c(sc3nc(C)cc(C)c23)C(=O)N1c1ccccc1 (stereo not given) | 41% | 13%[59 µM] | 15% | -12% | /
O=C(c1ccccc1)N1CCN(Cc2c[nH]c3ccccc23)CC1 | 48% | 3%[59 µM] | 2% | -8% | -2%
CC1=C(C(=O)OCc2ccccc2)C(c2ccccc2)NC(=O)N1CCCCCC(=O)O (stereo not given) | 44% | 79µM* | -10% | -26% | -1%
COc1cc2nc(=S)n3[nH]c(CCn4nc(C)cc4C)nc3c2cc1OC | 0% | 1µM* | 5% | -23% | /
Cc1cc2c(s1)c1cnn(Cc3ccc(C)c(F)c3)c(=O)c1n2C | / | / | / | -32% | /
CCOc1ccc(C(=O)NC(=S)Nc2ccc(N3CCC(C)CC3)cc2)cc1[N+](=O)[O-] | -32% | 10µM* | ? | ? | -36%
COc1ccccc1N=Nc1[nH]c2ccc(C)cc2c1O | -1% | 11µM* | 50µM* | ? | -10%
CCS(=O)(=O)N1CCN(S(=O)(=O)c2ccccc2[N+](=O)[O-])CC1 | 51% | -7% | ? | 3% | -15%
CC(/C=C1\SC(=S)N(NS(=O)(=O)c2ccccc2)C1=O)=C\c1ccccc1 | -20% | 16µM* | 45µM* | ? | -6%
COc1ccccc1/C=C1\SC(=S)N(C(C(=O)O)c2ccccc2)C1=O (stereo not given) | 28% | ? | -36% | 3%[11.4 µM] | -9%
COc1ccc(N2C(=O)CC(N3CCN(c4cccc(Cl)c4)CC3)C2=O)cc1 (stereo not given) | 29% | 14% | 4% | -7% | -1%
COc1ccc(C(=O)Nc2ccc(Cl)c(S(=O)(=O)Nc3ccccc3OC)c2)cc1 | 13% | -6%[59 µM] | -7% | -23% | 2%
Cn1c2ccccc2c2cc(/C=N/NC(=O)c3cc(O)cc(O)c3)ccc21 | ? | 50µM* | 35µM* | 56µM* | /
CCc1ccc(NC(=O)CN2C(=O)C3(SCC(=O)N3c3ccccc3)c3ccccc32)cc1 (stereo not given) | 14% | -13%[59 µM] | 1%[57.1 µM] | -17% | /
Clc1ccccc1Cn1c(/C=C/c2ccco2)nc2ccccc21 | ? | 10µM* | ? | ? | -11%
COc1ccccc1/C=C/C(=O)NCC(=O)N/N=C/c1ccccc1 | 34% | 31% | -37% | -13% | /
COc1ccc(N=C2C(=Nc3ccc(OC)cc3)N(c3ccc(OC)cc3)C(=S)N2C(=O)c2ccc(OC)cc2)cc1 | -53% | 3.5µM* | ? | ? | ?
COc1ccc(OC)c(C2(O)CSC(=Nc3cccnc3)N2Cc2ccco2)c1 (stereo not given) | 27% | -39% | 63µM* | -20%[57.1 µM] | 17%[11.4 µM]
CN(C)c1cc2c(cc1NC(=O)c1ccccc1Cl)n(C)c(=O)n2C | 17% | -24% | 50µM* | -13% | /
SMILES | HP1b chromo inh | G9a block | BAZ2B inh | JMJD2A Tudor inh | L3MBTL1 inh
Cc1ccc(-n2cnc3cc(C(=O)NCc4ccc(F)cc4)ccc32)c(C)c1 | 8% | -6%[59 µM] | -19% | ? | /
CN(C(=O)COC(=O)c1ccc2ccccc2n1)c1ccccc1 | 19% | / | / | -5% | 1%
O=[N+]([O-])c1ccc(N2CCN(Cc3ccncc3)CC2)cc1 | ? | 32µM* | 50µM* | 22µM* | 2%
N#CCCNC(=O)CCN1CCOCC1 | 24% | 28µM* | -4% | ? | 2%
Cc1nc2nc(SCC(=O)Nc3ccccc3Cl)nn2c(C)c1Cc1ccccc1 | 22% | -4%[59 µM] | -11% | -12% | /
CC=C1C2C=C(C)CC1(N)c1ccc(=O)[nH]c1C2 (stereo not given) | / | 47%[59 µM] | / | / | /
O=C(NCc1ccc(F)cc1)c1cccc2c1C(=O)c1ccc(N3CCOCC3)cc1S2(=O)=O | 44% | 5%[0.501 µM] | -7% | 79µM* | 0%
Cc1cc2ccc(C)c(C)c2nc1SCC(=O)c1cccs1 | 86% | 97%[59 µM] | 28% | 20% | 25%
CCCOC(=O)c1ccc(NC(=O)C2C3C=CC(O3)C2C(=O)O)cc1 (stereo not given) | 52% | 14µM* | -28% | -18% | 3%
CSc1ncc(C(=O)NCc2ccc(F)cc2)c(-c2ccccc2)n1 | 12% | 9%[59 µM] | -1% | -9% | /
O=C(O)c1ccc2c(c1Nc1ccccc1)C(=O)c1ccccc1C2=O | 40µM* | 40µM* | ? | 50µM* | -24%
CC(C)c1ccc(CN(C)CC(O)c2ccccc2)cc1 (stereo not given) | 15% | ? | 89µM* | -17% | /
CCS(=O)(=O)N1CCN(S(=O)(=O)c2ccc(Cl)s2)CC1 | 38% | 16µM* | 50µM* | -1% | /
COc1ccccc1C(=O)NCCNC(=O)c1ccco1 | ? | -7%[59 µM] | 1% | 25µM* | 25%
c1ccc2cc(-c3cc4ccccn4c3)ccc2c1 | -25% | 35µM* | ? | ? | /
N#Cc1nc(-c2ccc([N+](=O)[O-])cc2)oc1N1CCCCC1 | 83% | -10%[2.33 µM] | 6% | -8% | /
C=CCN1C(=O)/C(=C\c2cccs2)C(C(=O)OC)=C1C | ? | 50µM* | 40µM* | ? | /
COC(=O)C1=C(C)OC(N)=C(C#N)C1c1ccc(OC)c(CSc2ccccn2)c1 (stereo not given) | 21% | 16µM* | -35% | -20%[57.1 µM] | 2%
Cc1nn(S(=O)(=O)c2ccccc2)c(C)c1S(=O)(=O)N1CCOCC1 | 43%[57 µM] | 79µM* | -27% | -27% | /
Cc1cccc(CSc2nc(=O)c3c(n2C)NC(=O)CC3c2cc(F)cc(F)c2)c1 (stereo not given) | 3% | 5%[59 µM] | -8% | -15% | /
Cc1ccc(NC(=S)NCCc2c[nH]c3ccccc23)c(C)c1 | -9% | ? | 35µM* | ? | -27%
COc1ccc(N2CCN(CCCNC(=O)CN3CCN(Cc4ccccc4C)C3=O)CC2)cc1 | ? | ? | 32µM* | ? | -24%
COc1ccc(C2CC(=O)c3cc(-c4nc(-c5cccc(Cl)c5)cs4)c(=O)[nH]c3C2)cc1OC (stereo not given) | 55% | 24%[59 µM] | -1% | -13% | /
CCOc1ccc(C2C(C#N)=C(N)SC(N)=C2C#N)cc1OCC | 5% | ? | ? | ? | /

Screening results as filed in PubChem.
